Records with an inconclusive call do not appear. Activity calls are given as the source filed them. The calls were made as follows: active = hit-call score of the fitted dose curve at least 0.9, where 1 is the maximum; inconclusive = response in the unintended direction; inactive = score below 0.9.
Columns and labels:
[1] = target: Cellular tumor antigen p53 (Homo sapiens) (UniProt P04637); test: TOX21_p53_BLA_p2_ratio: Tox21 HCT-116 p53 Agonism Beta-lactamase Assay, Ratio, Phase 2 (AID 2283592)
In short: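 First, HCT116 reporter cells settle for 5 h at 37C. Next, DMSO compound solutions are pinned in (217-fold dilution) and left 16 h. Finally, CCF4-AM substrate is loaded 2 h at room temperature and the 460/530 nm ratio read.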

[2] = TOX21_p53_BLA_p3_viability: Viability Assessment in the Tox21 HCT-116 p53 Agonism Beta-lactamase Assay, Phase 3 (AID 2283593);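 also: cells exposed to compound for 16 h before reading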
In short: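 Cellular ATP was quantified by CellTiter-Glo luminescence, read after 30 min at room temperature. Beforehand, HCT116 cells (4000/well) received compound 5 h post-seeding, 217-fold diluted from DMSO, then incubated 16 h at 37C.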

[3] = target: Cellular tumor antigen p53 (Homo sapiens) (UniProt P04637); test: TOX21_p53_BLA_p3_ratio: Tox21 HCT-116 p53 Agonism Beta-lactamase Assay, Ratio, Phase 3 (AID 2283596)
In short: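 Cells were seeded at 4000/well, rested 5 h at 37C, then dosed with DMSO compound solutions (217-fold dilution) for 16 h. CCF4-AM substrate was loaded for 2 h at room temperature, and the 460/530 nm emission ratio was fitted for gain of signal versus DMSO.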

[4] = TOX21_p53_BLA_p4_viability: Viability Assessment in the Tox21 HCT-116 p53 Agonism Beta-lactamase Assay, Phase 4 (AID 2283597);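 also: hits lower the luminescence signal meaning cytotoxicity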
In short: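 4000 HCT116 cells per well; 5 h attachment; compounds from DMSO, 217-fold dilution; 16 h at 37C. Then CCF4-AM, 2 h RT, followed by CellTiter-Glo, 30 min RT, luminescence. Decrease = cytotoxicity.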

[5] = target: Cellular tumor antigen p53 (Homo sapiens) (UniProt P04637); test: TOX21_p53_BLA_p5_ratio: Tox21 HCT-116 p53 Agonism Beta-lactamase Assay, Ratio, Phase 5 (AID 2283599)
In short: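 Beta-lactamase reporter ratio (blue 460 nm over green 530 nm, 405 nm excitation) after 2 h CCF4-AM loading, in HCT-116 cells exposed 16 h at 37 C to compounds pinned at 217-fold dilution. Increases relative to DMSO baseline scored.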

[6] = TOX21_p53_BLA_p5_viability: Viability Assessment in the Tox21 HCT-116 p53 Agonism Beta-lactamase Assay, Phase 5 (AID 2283600)
In short: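 Decreased CellTiter-Glo luminescence denotes lost viability. Exposure: 16 h at 37C, 5% CO2, with compounds from DMSO stocks diluted 217-fold in wells of 4000 cells.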

[7] = target: Cellular tumor antigen p53 (Homo sapiens) (UniProt P04637); test: TOX21_p53_BLA_p4_ratio: Tox21 HCT-116 p53 Agonism Beta-lactamase Assay, Ratio, Phase 4 (AID 2283601)
In short: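 Signal is the blue/green (460nm/530nm) ratio of cleaved versus uncleaved CCF4-AM substrate, read after 2 h substrate loading. Cells were HCT116 carrying the p53-responsive beta-lactamase reporter, dosed 16 h at 37C, 5% CO2; CellTiter-Glo measured in parallel.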

Measured: outcome

Cellular tumor antigen p53 (Homo sapiens), sequence (P04637 whole entry, looked up): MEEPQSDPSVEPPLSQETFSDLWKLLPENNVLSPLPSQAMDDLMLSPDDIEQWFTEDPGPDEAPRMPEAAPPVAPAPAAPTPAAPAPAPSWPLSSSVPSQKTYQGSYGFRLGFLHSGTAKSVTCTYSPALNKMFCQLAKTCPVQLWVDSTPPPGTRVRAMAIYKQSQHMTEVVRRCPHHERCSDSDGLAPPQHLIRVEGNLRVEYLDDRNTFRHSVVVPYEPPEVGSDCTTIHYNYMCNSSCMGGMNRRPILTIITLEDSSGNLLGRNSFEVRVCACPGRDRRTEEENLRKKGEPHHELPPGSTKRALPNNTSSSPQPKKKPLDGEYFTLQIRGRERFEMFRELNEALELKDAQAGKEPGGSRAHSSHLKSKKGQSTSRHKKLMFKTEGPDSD

COC(=O)[C@@H]1[C@H]2C[C@H]3c4[nH]c5ccccc5c4CCN3C[C@@H]2CC[C@@H]1O
inactive: all assays above

COC(=O)CCc1ccc(OCC(O)CNC(C)C)cc1 (stereo not drawn)
not listed: [5] | [7]
inactive: all other assays above

O=C(O)Cc1ccc(Cl)cc1Cl
not listed: [5] | [7]
inactive: all other assays above

C=C[C@]1(C)C[C@@H](OC(=O)CO)[C@]2(C)[C@H](C)CC[C@]3(CCC(=O)[C@H]32)[C@@H](C)[C@@H]1O
not listed: [5]
inactive: all other assays above

O=NN(CCCl)C(=O)NC1CCCCC1
not listed: [5] | [7]
inactive: all other assays above

CCCCC(CC)CN (stereo not drawn)
not listed: [5] | [6]
inactive: all other assays above

O=P(O)(O)OC(Cn1cncn1)(Cn1cncn1)c1ccc(F)cc1F
not listed: [4] | [7]
inactive: all other assays above

From PubChem BioAssay (EPA / NIEHS)
